# Measurements taken from PubChem BioAssay (NCATS).
# Records with an inconclusive call do not appear. Unmarked numbers belong to inactive results. Calls of active or inactive are those of the source. The call rests on the fitted dose curve; in most records, active means well fitted cell-killing curve with a large enough effect; inconclusive means small, poorly fitted or top-dose-only effect, or effect the other way; inactive means no such curve, though single readings can be large or run the other way. Starred links: 1 amine or outer side, 2 acyl side, 3 side chain; linkers in the order of their positions; H or OH if unused. Positions of bridges follow the written chain, without caps; N, C: chain ends. Non-standard residues stand in square brackets, D forms with d. Residues, ends and D or L forms follow the SMILES beside them. Chains are numbered I, II in the order given. Actinocin(9to1) = Cc1c2oc3c(C)ccc(C(=O)[*:1])c3nc-2c(C(=O)[*:2])c(N)c1=O; NMeV = CN[CH](C(=O)O)C(C)C; Sar = CNCC(=O)O
# Assay: Quantitative High-Throughput drug screen in 47 multiple myeloma cell lines against the NCATS MIPE library collection: SKMM1_PLB cell viability assay (AID 1919863); further: nearly all actives have a fitted effect of over 35% in size; on viability: series mostly up to about 46 µM
# Details: SKMM1 myeloma viability, CellTiter-Glo ATP, 48 h; viability: active compounds read low
# Outline: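 qHTS format: cells plated (500/well), pin-dosed with MIPE 4.0 compounds, kept 48 h at 37 °C. Readout was CellTiter-Glo luminescence, median RLU.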
# Potency means the concentration at half of the fitted maximal effect.
Compound,Potency,viability [%]
CCc1ccc(C(=O)Nc2cc(CN3CCN(C)CC3)cc(C(F)(F)F)c2)cc1C#Cc1cnc2ccnn2c1,16.6 µM (active),
C=CC[C@@H]1C=C(C)C[C@H](C)C[C@H](OC)[C@H]2O[C@@](O)(C(=O)C(=O)N3CCCC[C@H]3C(=O)O[C@H](C(C)=C[C@@H]3CC[C@H](O)[C@H](OC)C3)[C@@H](C)[C@@H](O)CC1=O)[C@@H](C)C[C@@H]2OC,1.18 µM (active),
CO[C@@H]1[C@@H](O)[C@H](O)[C@@H](n2c3c(Cl)cccc3c3c4c(c5c6cccc(Cl)c6[nH]c5c32)C(=O)NC4=O)O[C@@H]1CO,2.35 µM (active),
C[C@H](NC(=O)C(C#N)=Cc1cccc(Br)n1)c1ccccc1,3.72 µM (active),
Cn1cnc(=N)c2[nH]cnc21,0.209 µM (active),
CC(C)N1[N]C(=C2C=c3cc(O)ccc3=N2)c2c(N)ncnc21,0.118 µM (active),
COc1cccc2c1C(=O)c1c(O)c3c(c(O)c1C2=O)C[C@@](O)(C(=O)CO)C[C@@H]3O[C@H]1C[C@H](N)[C@@H](O)[C@H](C)O1,0.935 µM (active),
COc1cc(C=CC(=O)CC(=O)C=Cc2ccc(O)c(OC)c2)ccc1O,15.2 µM (active),
C=CC(=O)Nc1ccc2ncnc(Nc3ccc(OCc4cccc(F)c4)c(Cl)c3)c2c1,6.62 µM (active),
OCc1ccccc1O[C@@H]1O[C@H](CO)[C@H](O)[C@H](O)[C@H]1O,,130
Cn1cc(C2=C(c3c4n(c5ccccc35)CCC(CN)C4)C(=O)NC2=O)c2ccccc21 (configuration not stated),20.9 µM (active),
O=C(Nc1cccc(Nc2ncc(Br)c(NCCc3cnc[nH]3)n2)c1)N1CCCC1,23.5 µM (active),
C=CCNc1c(O)cc2c(O)c1C[C@@H](C)C[C@H](OC)[C@@H](O)[C@@H](C)C=C(C)[C@H](OC(N)=O)[C@@H](OC)C=CC=C(C)C(=O)N2,0.264 µM (active),
C[C@@H]1CC[C@@]2(OC1)OC1CC3C4CC=C5CC(O)CCC5(C)C4CCC3(C)C1[C@@H]2C (some centres not stated),,155
CCS(=O)(=O)Nc1ccc2[nH]c(O)c(C(=Nc3ccc(CN4CCCCC4)cc3)c3ccccc3)c2c1,5.9 µM (active),
CCN(CC)CCNC(=O)c1c(C)[nH]c(C=C2C(=O)Nc3ccc(F)cc32)c1C,27 µM (active),

Compound,Potency,viability [%]
O=C1NC(=O)[C@@H](c2cn3c4c(cccc24)CCC3)[C@H]1c1c[nH]c2ccccc12,0.132 µM (active),
COC1=C2C[C@@H](C)C[C@H](OC)[C@@H](O)[C@@H](C)C=C(C)[C@H](OC(N)=O)[C@@H](OC)C=CC=C(C)C(=O)NC(=CC1=O)C2=O,2.09 µM (active),
NC(=NCCCCCCN=C(N)N=C(N)Nc1ccc(Cl)cc1)N=C(N)Nc1ccc(Cl)cc1,11.8 µM (active),
CC(C)C[C@H](NC(=O)[C@@H](NC(=O)c1cccc(-c2ccccc2)n1)[C@@H](C)O)B(O)O,0.0743 µM (active),
CC(=O)O[C@@]12CO[C@H]1C[C@H](O)[C@@]1(C)C(=O)[C@H](O)C3=C(C)[C@@H](OC(=O)C(O)[C@@H](NC(=O)OC(C)(C)C)c4ccccc4)C[C@@](O)([C@@H](OC(=O)c4ccccc4)[C@@H]21)C3(C)C (some centres not stated),,60
C[C@H](NCc1ccc(OCc2cccc(F)c2)cc1)C(N)=O,18.7 µM (active),
C[C@@]12C(=O)OC(=O)[C@@]1(C)C1CCC2O1,7.43 µM (active),
"Cc1c2oc3c(C)ccc(C(=O)NC4C(=O)NC(C(C)C)C(=O)N5CCCC5C(=O)N(C)CC(=O)N(C)C(C(C)C)C(=O)OC4C)c3nc-2c(C(=O)NC2C(=O)NC(C(C)C)C(=O)N3CCCC3C(=O)N(C)CC(=O)N(C)C(C(C)C)C(=O)OC2C)c(N)c1=O (configuration not stated) (I: TVP[Sar][NMeV] / II: TVP[Sar][NMeV]; ester I:1-I:C, II:1-II:C; linker I:N-II:N via Actinocin(9to1); configuration not given here)",,-11
CC(C=CC(=O)NO)=C[C@@H](C)C(=O)c1ccc(N(C)C)cc1,0.166 µM (active),
c1ccc(CNc2nc(NCc3ccccc3)c3ccccc3n2)cc1,29.6 µM (active),
CN(C)c1ccc2cc(C(=O)N[C@@H](CCCN=C(N)CCl)C(=O)NCc3ccccc3)ccc2c1,18.7 µM (active),
COc1cccc2c1C(=O)c1c(O)c3c(c(O)c1C2=O)C[C@@](O)(C(=O)CO)C[C@H]3O[C@H]1C[C@H](N)[C@H](O)[C@H](C)O1,0.209 µM (active),
CCC(C(=O)O)C1CCC(C)C(C(C)C(O)C(C)C(=O)C(CC)C2OC3(C=CC(O)[C@@]4(CC[C@](C)(C5CC[C@@](O)(CC)C(C)O5)O4)O3)C(C)CC2C)O1 (some centres not stated),2.64 µM (active),
CCC(C=C[C@@H]1OC(=O)C=C[C@H]1C)=C[C@H](C)CC=CC(C)=C[C@@H](C)C(=O)[C@@H](C)[C@H](O)[C@@H](C)CC(C)=CC(=O)O,0.022 µM (active),
CC(C)C[C@H](NC(=O)CNC(=O)c1cc(Cl)ccc1Cl)B1OC(=O)CC(CC(=O)O)(C(=O)O)O1 (some centres not stated),0.209 µM (active),
COc1cc2c(cc1OC)[C@@H]1C(=O)c3ccc4c(c3O[C@@H]1CO2)C=CC(C)(C)O4,13.2 µM (active),
